In the antibiotic and cytotoxicity screens of Wong et al. (2023):
About 3,300 (8.5%) of roughly 39,000 compounds were called active. This is one part of a sample in which actives are shown more often than they occur.

Test system: HepG2
Assay: cytotoxicity call (relative viability < 0.9)
Settings: 10 µM

Compound	cytotoxicity call
COc1cccc(S(=O)(=O)N(C)C[C@@H]2OCc3cnnn3CCCC(=O)N([C@@H](C)CO)C[C@@H]2C)c1	inactive
Cc1cc(C)c(N(Cc2ccccc2)S(=O)(=O)c2ccc(OCCNC(=O)c3cc4ccccc4o3)cc2)c(C(=O)NO)c1	active
C[C@H]1O[C@@H](O[C@H]2[C@@H](O)C[C@H](O[C@H]3[C@@H](O)C[C@H](O[C@H]4CC[C@@]5(C)[C@H](CC[C@@H]6[C@@H]5C[C@@H](O)[C@]5(C)[C@@H](C7=CC(=O)OC7)CC[C@]65O)C4)O[C@@H]3C)O[C@@H]2C)C[C@H](O)[C@@H]1O	active
COc1ccc(NC(=O)Nc2ccc3c(c2)C(=O)N([C@H](C)CO)C[C@H](C)[C@@H](CN(C)C(=O)Nc2ccc(C(F)(F)F)cc2)OCCCC[C@H](C)O3)cc1	inactive
NC(Cc1ccc(O)c(O)c1)C(=O)O (stereo unspecified)	active
CC(C)NC(=O)Nc1cccc2c1O[C@@H](CN(C)C(=O)Nc1ccc3c(c1)OCO3)[C@@H](C)CN([C@H](C)CO)C2=O	inactive
COc1ccc(NC(=O)N(C)C[C@H]2OCCCC[C@@H](C)Oc3ccc(NC(=O)c4ccncc4)cc3C(=O)N([C@@H](C)CO)C[C@H]2C)cc1	inactive
NCc1ccc(C(N)=O)cc1	inactive
C[C@H]1CN([C@@H](C)CO)C(=O)c2cccc(NC(=O)Nc3ccc(F)cc3)c2O[C@H]1CN(C)Cc1ccc(Cl)c(Cl)c1	inactive
COCCOC(=O)N1C(=O)[C@@]2(c3cc(C#CC4(O)CCCCCC4)ccc31)[C@H](c1ccccc1OCCO)N1[C@H](c3ccccc3)[C@H](c3ccccc3)OC(=O)[C@H]1[C@@H]2C(=O)N1CCc2cc(OC)c(OC)cc2C1	inactive
C[C@@H]1CCCCO[C@@H](CN(C)C(=O)c2ccccc2)[C@H](C)CN([C@@H](C)CO)C(=O)c2cc(NC(=O)Nc3ccccc3)ccc2O1	inactive
CN1CCN(C(=O)C[C@@H]2CC[C@H]3[C@@H](COC[C@@H](O)CN3C(=O)C3CCOCC3)O2)CC1	inactive
NNC(=O)c1ccc2c(=O)[nH][nH]c(=O)c2c1	inactive
C[C@H]1CN([C@@H](C)CO)C(=O)c2cccc(NC(=O)Nc3ccc(F)cc3)c2O[C@@H]1CN(C)S(=O)(=O)c1cn(C)cn1	active
COc1ccc(S(=O)(=O)N2C[C@H](O)COC[C@@H]3O[C@@H](CC(=O)N[C@@H]4CCN(Cc5ccccc5)C4)CC[C@H]32)cc1	inactive
CC(C)CN[C@H]1CCS(=O)(=O)C1	inactive
C[C@@H]1CN([C@@H](C)CO)C(=O)c2cc(NS(=O)(=O)c3ccc(F)cc3)ccc2O[C@@H](C)CCCCO[C@@H]1CN(C)S(=O)(=O)c1ccc(Cl)cc1	inactive
O=C(C[C@H]1C[C@@H]2c3cc(NC(=O)c4ccc5c(c4)OCO5)ccc3O[C@@H]2[C@@H](CO)O1)NCC(F)(F)F	inactive
COC12C(COC(N)=O)C3=C(C(=O)C(C)=C(N)C3=O)N1CC1NC12 (stereo unspecified)	active
Cc1noc(C)c1S(=O)(=O)Nc1ccc2c(c1)C(=O)N([C@@H](C)CO)C[C@@H](C)[C@@H](CN(C)C(=O)Nc1ccc(C(F)(F)F)cc1)OCCCC[C@@H](C)O2	inactive
CC(C)[C@@H](CC[C@@H](C)[C@H]1CC[C@H]2[C@@H]3[C@H](O)C[C@H]4C[C@@H](NCCCNCCCCNCCCN)CC[C@]4(C)[C@H]3CC[C@]12C)OS(=O)(=O)O	active
Nc1ccc(/C=C/C(=O)NCc2cc3cc(-c4ccc(C(=O)N5CCC(F)(F)CC5)cc4)cc(-c4ccc(F)cc4)c3o2)cn1	active

Compound	cytotoxicity call
COCCOC(=O)N1C(=O)[C@@]2(c3cc(C#CC4=CCCCC4)ccc31)[C@H](C(=O)NC[C@H](O)c1ccccc1)[C@H]1C(=O)O[C@H](c3ccccc3)[C@H](c3ccccc3)N1[C@@H]2c1ccc(O)cc1	inactive
C[C@@H]1CN([C@H](C)CO)C(=O)Cc2cc(NC(=O)Cn3cnnn3)ccc2O[C@H]1CN(C)CC1CC1	inactive
COc1ccc(S(=O)(=O)N(C)C[C@@H]2Oc3cc(Br)ccc3S(=O)(=O)N([C@H](C)CO)C[C@@H]2C)cc1	inactive
COCC#Cc1cnc2c(c1)C(=O)N([C@@H](C)CO)C[C@@H](C)[C@H](CN(C)C(=O)c1ccc3c(c1)OCO3)O2	inactive
O=C(C[C@H]1C=C[C@H](NC(=O)c2ccc3c(c2)OCO3)[C@H](CO)O1)NCc1ccc(Oc2ccccc2)cc1	inactive
C[C@@H]1CN([C@H](C)CO)C(=O)c2cccc(NC(=O)NC3CCCCC3)c2O[C@@H]1CN(C)C(=O)Nc1ccc(C(F)(F)F)cc1	inactive
C[C@@H]1CN([C@@H](C)CO)C(=O)Cc2cc(NC(=O)Nc3ccccc3)ccc2O[C@H]1CN(C)C(=O)Nc1cccc2ccccc12	inactive
CCC(=O)NCc1nn(C)c2c1COCC2	inactive
COc1ccc(NC(=O)Nc2ccc3c(c2)C(=O)N([C@@H](C)CO)C[C@@H](C)[C@@H](CN(C)C(=O)Cc2ccccc2)OCCCC[C@H](C)O3)cc1	inactive
CC(C)NC(=O)Nc1ccc2c(c1)C(=O)N([C@H](C)CO)C[C@H](C)[C@@H](CN(C)CC1CCCCC1)OCCCC[C@H](C)O2	inactive
C[C@@H]1CN([C@H](C)CO)C(=O)c2cccc(NS(=O)(=O)c3cccs3)c2O[C@@H]1CN(C)S(=O)(=O)c1ccccc1	inactive
C[C@@H]1CN([C@@H](C)CO)C(=O)CCCn2cc(nn2)CO[C@H]1CN(C)S(=O)(=O)c1ccc(Cl)cc1	inactive
COc1ccc(NC(=O)N(C)C[C@H]2Oc3c(NC(=O)CCCCCC(=O)Nc4ccccc4N)cccc3C(=O)N([C@@H](C)CO)C[C@H]2C)cc1	inactive
N[C@H](c1ccc2c(c1)OCCO2)c1ccco1	inactive
CC1CCC2(OC1)OC1CC3C4CCC5CC(O)CCC5(C)C4CC(=O)C3(C)C1C2C (stereo unspecified)	inactive
C[C@@H]1CN([C@H](C)CO)C(=O)c2cccc(NS(=O)(=O)c3ccccc3)c2O[C@H]1CN(C)S(=O)(=O)c1cccs1	inactive
C[C@H]1[C@H]([Si](C)(C)F)[C@@H](CCO)O[C@]12C(=O)N(Cc1cccc(N(C=O)c3ccccc3)c1)c1ccccc12	inactive
COc1cccc(S(=O)(=O)N2C[C@@H](O)COC[C@@H]3O[C@@H](CC(=O)N4CCOCC4)CC[C@H]32)c1	inactive
COc1ccc([Si](C)(C)[C@H]2[C@H](CCn3cc([C@H](O)c4ccccc4)nn3)O[C@@]3(C(=O)N(C)c4c(Br)cc(C)cc43)[C@@H]2C)cc1	active
C[C@H]1CN([C@@H](C)CO)C(=O)Cc2cc(NC(=O)Nc3cccc4ccccc34)ccc2O[C@H]1CN(C)Cc1ccc(C(=O)O)cc1	inactive
C[C@H]1CN([C@@H](C)CO)C(=O)c2cc(NS(=O)(=O)c3cccs3)ccc2O[C@@H]1CN(C)Cc1ccc(Oc2ccccc2)cc1	inactive
O=C(N/N=C/[C@H](O)[C@@H](O)[C@H](O)CO)c1ccccc1O	inactive

Compound	cytotoxicity call
COc1ccc(C(=O)Nc2ccc(CN3C(=O)[C@]4(O[C@H](CC(=O)N(CCO)Cc5ccccc5)[C@@H]([Si](C)(C)c5ccc(OC)cc5)[C@@H]4C)c4ccccc43)cc2)cc1	inactive
C[C@@H]1CN([C@@H](C)CO)S(=O)(=O)c2ccc(-c3cccc(F)c3)cc2O[C@@H]1CN(C)S(C)(=O)=O	inactive
O=C(O)CCCCCCC(=O)Nc1ccc([C@H]2O[C@@H](CSc3nc(-c4ccccc4)c(-c4ccccc4)o3)C[C@H](c3ccc([N+](=O)[O-])cc3)O2)cc1	inactive
C[C@@H]1CCCCO[C@H](CN(C)C(=O)C2CCCCC2)[C@@H](C)CN([C@@H](C)CO)C(=O)c2cc(NC(=O)CCC(F)(F)F)ccc2O1	inactive
C[C@@H]1CN([C@H](C)CO)C(=O)Cc2cc(NC(=O)Cc3ccccc3)ccc2O[C@H]1CN(C)Cc1ccc(C(F)(F)F)cc1	inactive
CNc1[nH]cnc(=S)c1N	inactive
COc1ccc(C2=C(NC(=O)c3ccc(OC)cc3-c3cccc(OC)c3)C(=O)c3ccccc3C2=O)cc1	active
C[C@@H]1CN([C@@H](C)CO)C(=O)c2cc(NS(=O)(=O)c3cn(C)cn3)ccc2O[C@@H](C)CCCCO[C@@H]1CN(C)S(=O)(=O)c1cn(C)cn1	inactive
C[C@H]1CN([C@@H](C)CO)C(=O)c2cc(NC(=O)Nc3cccc4ccccc34)ccc2O[C@@H]1CN(C)CC1CCCCC1	inactive
C[C@H]1CCCCO[C@@H](CN(C)C)[C@@H](C)CN([C@@H](C)CO)C(=O)c2cc(NC(=O)Nc3ccc(C(F)(F)F)cc3)ccc2O1	active
C[C@]1(CC(=O)O)C(=O)N=C2C=CC=CN21	inactive
C[C@H](CO)N1C[C@H](C)[C@H](CN(C)Cc2ccncc2)Oc2ccc(NC(=O)CCCN(C)C)cc2C1=O	inactive
C=CC(=O)N1C[C@@H]2CC[C@H](O)[C@@H]2C1	inactive
C[C@@H]1CN([C@@H](C)CO)C(=O)Cc2cc(NS(C)(=O)=O)ccc2O[C@@H]1CN(C)Cc1ccc(C(F)(F)F)cc1	inactive
O=C(N[C@H](c1ccc(F)cc1)c1ccc2ccccc2n1)C1CCN(CCOc2ccc(Cl)cc2)CC1	inactive
COc1ccc2c3c(n(c2c1)C)[C@H](CO)N(C[C@]13CN(C1)C(=O)Nc1cccc(c1)F)C(=O)CN1CCOCC1	inactive
COc1cc2c(cc1OC)-c1onc(-c3ccc(OCCO[Si](C(C)C)(C(C)C)C(C)C)cc3)c1CCCN(C[C@@H](C)OC(=O)NCCCCCC(=O)NO)CC2	active
COc1cc2c(cc1OC)Cc1cc(OC)c(OC)cc1Cc1cc(OC)c(OC)cc1C2	inactive
CCN1C[C@]23CN(C(=O)c4cnccn4)C[C@@H](C[C@H]2S1(=O)=O)O3	inactive
CC(C)NC(=O)Nc1ccc2c(c1)C(=O)N(C)[C@H]1CC[C@H](CC(=O)NCc3ccc(F)cc3)O[C@@H]1CO2	inactive
NC(=O)c1cc2ccccc2nc1C(N)=O	inactive
C[C@H]1CN([C@@H](C)CO)S(=O)(=O)c2ccc(C#Cc3ccc(F)cc3)cc2O[C@@H]1CN(C)C(=O)CN(C)C	inactive
